According to PubChem BioAssay AID602 (SRMLSC, 2007):
Out of some 85,000 compounds screened, about 35 (0.04%) were called active. This is one part of a sample in which actives are shown more often than they occur.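 Rule for the calls: active = viability drop by adding the cancer drug above about 55%, with treated viability meeting a 40% cutoff (limit read from the data); inactive = the rest, inconclusive results apart.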

Assay: reversal of MRP1-mediated doxorubicin resistance, primary screen, H69AR cells, doxorubicin co-treatment (AID 602);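 for differential viability (reversal): larger differential means the compound sensitizes cells more to doxorubicin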
Settings: CellTiter-Glo, 72 h, at 10 µM; for differential viability (reversal): stronger effect = higher value
[1] = H69AR cells + 2 uM doxorubicin, measured here: viability with 2 uM doxorubicin, stronger effect = lower value
[2] = H69AR cells, measured here: cytotoxicity without doxorubicin

| SMILES | differential viability (reversal) (H69AR cells + 2 uM doxorubicin) | viability [1] [%] | viability [2] [%] |
| --- | --- | --- | --- |
| Cc1ccc(OCc2nnc(NC(=O)OCC(C)C)s2)cc1 | 9.33% (inactive) | 92.3 | 102 |
| Cc1[nH]n(-c2ccc([N+](=O)[O-])cc2)c(=O)c1C=NCCN1CCN(C(=O)c2ccccc2F)CC1 | -1.07% (inactive) | 40.5 | 39.4 |
| CC(C)CCOc1ccc(C(=O)C[N+]2(C)CCOCC2)cc1 | 16.9% (inactive) | 86 | 103 |
| CC1(C)OC(=O)N2CCc3ccccc3C21C (stereo unspecified) | 3.59% (inactive) | 88 | 91.6 |
| CCOc1cccc(C(=O)Nc2nnc(-c3cccs3)s2)c1 | -41.2% (inactive) | 103 | 62.1 |
| CCN(CC)CCn1c(=S)[nH]c2ncccc2c1=O | 12.4% (inactive) | 88.8 | 101 |
| O=C(CN1CCCCCC1)N1c2ccccc2Sc2ccc(C(F)(F)F)cc21 | -13.5% (inactive) | 50.3 | 36.8 |
| Cc1ccccc1N1CCN(CCCOc2ccc3c(C)cc(=O)oc3c2)CC1 | -14.1% (inactive) | 72.8 | 58.7 |
| CC(c1ccco1)N(C(=O)Nc1ccccc1)C1CCCCC1 (stereo unspecified) | 8.57% (inactive) | 69.1 | 77.7 |
| Cc1nc2ccccc2n1C(=O)N1CCOCC1 | -2.57% (inactive) | 85.1 | 82.5 |
| COc1ccc(C(C#N)N2N=C(C)CC2(C)C)cc1 (stereo unspecified) | 15.2% (inactive) | 89.1 | 104 |
| CC(C)(C)NC(=O)Cn1c(SCC(=O)Nc2nccs2)nc2ccccc21 | 7.96% (inactive) | 84.5 | 92.5 |
| O=C1CC(Sc2ncn[nH]2)C(=O)N1c1ccccc1 (stereo unspecified) | 9.11% (inactive) | 87 | 96.1 |
| CCN(CC)S(=O)(=O)c1cc([N+](=O)[O-])ccc1NNC(=O)Nc1ccccc1 | 0.11% (inactive) | 89.8 | 89.9 |
| CCOC(=O)c1cnn(Cc2ccccc2Cl)c1N | 4.58% (inactive) | 91.6 | 96.2 |
| O=C(CSc1nc2cccnc2n1Cc1ccccc1)N1CCc2ccccc21 | 10.8% (inactive) | 59.3 | 70.1 |
| O=S(=O)(Nc1ccc(Oc2ncccn2)c(Cl)c1)c1ccc(F)cc1 | 4.78% (inactive) | 88.8 | 93.6 |
| Cc1cccc(N2CCN(C(c3ccc(N(C)C)cc3)c3nnnn3C(C)(C)C)CC2)c1C (stereo unspecified) | 2.35% (inactive) | 81 | 83.3 |
| O=S(=O)(N1CCCCC1)N1CCNCC1 | -0.65% (inactive) | 101 | 100 |
| CCn1nccc1C(=O)Nc1ccc(Cl)c(Cl)c1 | 8.65% (inactive) | 68.4 | 77 |
| CCOC(=O)c1ccc(COC(=O)CCc2nc(-c3ccccc3)c(-c3ccccc3)o2)cc1 | -11.9% (inactive) | 83.3 | 71.4 |
| Cc1cc(C(=O)Nc2ccccc2N2CCOCC2)c2ccccc2n1 | -7.84% (inactive) | 75.7 | 67.9 |
| O=C1CSC(c2cccc(F)c2)N1c1ccc(O)cc1 (stereo unspecified) | 12.3% (inactive) | 88.2 | 101 |
| CC(C)=C1SC(N2CCN(c3cccc(C)c3)CC2)=NC1=O | 15.1% (inactive) | 81.8 | 96.9 |
| COCCn1c(C)cc(C2=NNC(=Nc3ccc(F)cc3)SC2)c1C | -17.5% (inactive) | 106 | 88.2 |
| O=C(NCc1cccnc1)Nc1ccccc1F | -0.98% (inactive) | 99.8 | 98.8 |

| SMILES | differential viability (reversal) (H69AR cells + 2 uM doxorubicin) | viability [1] [%] | viability [2] [%] |
| --- | --- | --- | --- |
| CCC(C)NC(=O)c1cc(Cl)ccc1OC (stereo unspecified) | 6.89% (inactive) | 83.6 | 90.5 |
| Cc1ccc(S(=O)(=O)NCC(=O)N2CCN(c3ccccn3)CC2)cc1 | 14.2% (inactive) | 87.1 | 101 |
| CC1(C)CCc2nc(SCc3ccccc3)c(C#N)cc2C1 | 3.69% (inactive) | 77.7 | 81.4 |
| CCCC1NC(=O)NC(C)=C1C(=O)OCC (stereo unspecified) | 2.9% (inactive) | 96.9 | 99.8 |
| CCOC(=O)C1=C(CSc2nnnn2C)N(C)C(=O)NC1c1ccccc1 (stereo unspecified) | 12.1% (inactive) | 81 | 93.1 |
| CC(C)NC(=O)CSc1ccccc1C(=O)NCc1ccc2c(c1)OCO2 | 5% (inactive) | 91.7 | 96.7 |
| CCN(c1ccccc1)S(=O)(=O)c1ccc(NC(=O)C(C)(C)C)cc1 | -29.8% (inactive) | 64.7 | 34.8 |
| COCCCNC(=O)CN1CCN(Cc2ccccc2Cl)C1=O | 11.7% (inactive) | 86.8 | 98.5 |
| CC(C)(CNC(=O)c1cc(=O)[nH]c2ccccc12)N1CCOCC1 | 3.32% (inactive) | 97.6 | 101 |
| O=C(c1cccc(F)c1)N1CCC(O)(c2cccnc2)CC1 | 5.21% (inactive) | 82.9 | 88.1 |
| Cc1ccc(-n2c(SCC(=O)NCc3ccc4c(c3)OCO4)nnc2-c2cccnc2)c(C)c1 | -22.4% (inactive) | 57.5 | 35.1 |
| Cc1cnc(NC(=O)C2CCCC2)s1 | -2.44% (inactive) | 100 | 97.7 |
| O=C(NCC1CCC(C(=O)O)CC1)OCc1ccccc1 (stereo unspecified) | 6.33% (inactive) | 92.2 | 98.5 |
| O=C(CCN1C(=O)c2ccccc2C1=O)Nc1cccc(F)c1 | 0% (inactive) | 98.2 | 98.2 |
| O=C(c1ccc(Cl)c(Cl)c1)N1CCCC1 | -4.92% (inactive) | 100 | 95.3 |
| Cc1csc(OCC(=O)Nc2ccc(C)c(C)c2)n1 | 0.06% (inactive) | 107 | 107 |
| COC(=O)CNC(=O)c1ccccc1F | -4.37% (inactive) | 89.6 | 85.2 |
| COC(=O)C1=C(C(=O)OC)C2(OC1c1ccc(Br)cc1)C(=O)c1ccccc1C2=O (stereo unspecified) | 12.1% (inactive) | 94 | 106 |
| CCOc1nc(NCCN2CCOCC2)nc(Nc2ccc(C)cc2)n1 | 15.7% (inactive) | 76.1 | 91.8 |
| CCN1C(=O)/C(=C2/Sc3ccc(OC)cc3N2C)SC1=Nc1ccc(C)cc1 | -4.5% (inactive) | 70.6 | 66.1 |
| COc1ccc(C2CC(=O)n3c(nc4ccccc43)S2)cc1OC (stereo unspecified) | 4.1% (inactive) | 111 | 115 |
| COc1ccc(-n2nc(C(=O)NCC(=O)Nc3cccc(C)n3)c3ccccc3c2=O)cc1 | -0.23% (inactive) | 74.5 | 74.2 |
| Cc1cccc(S(=O)(=O)CC(=O)Nc2nc(-c3ccccc3)cs2)c1 | 12.9% (inactive) | 86.8 | 99.7 |
| CCOC(=O)C1=C(C)NC2=C(C(=O)CC(C)(C)C2)C1c1ccsc1 (stereo unspecified) | -1.33% (inactive) | 85.8 | 84.5 |
| CCCc1nc2scc(-c3ccc(C)cc3)c2c(=O)n1N | -37.7% (inactive) | 83.8 | 46.1 |
| CCNCCC(=O)N1c2ccccc2Sc2ccc(NC(=O)OCC)cc21 | 8.86% (inactive) | 69.7 | 78.6 |

| SMILES | differential viability (reversal) (H69AR cells + 2 uM doxorubicin) | viability [1] [%] | viability [2] [%] |
| --- | --- | --- | --- |
| Cc1ccc(-n2ncc3c(=O)n(-c4ccc(C)c(C)c4)c(-c4ccco4)nc32)cc1 | -39.7% (inactive) | 71 | 31.3 |
| CCOC(=O)c1cnc(SCC(=O)Nc2ccccc2C(=O)OC)nc1N | 2.9% (inactive) | 84.2 | 87.2 |
| Cc1cccc(C)c1OC(=O)CSc1nnc(-c2ccccc2)o1 | 9.93% (inactive) | 88.5 | 98.4 |
| CCCC(C)C(=O)Nc1ccc(NC(C)=O)cc1 (stereo unspecified) | 22.1% (inactive) | 80.5 | 103 |
| Cc1[nH]n(-c2cccc(Cl)c2)c(=O)c1/C=N/n1c(C)nc2ccccc2c1=O | -32.9% (inactive) | 62 | 29.1 |
| N=c1c2c3c(sc2nc2n1CCCCC2)CCCC3 | 9.08% (inactive) | 75.2 | 84.3 |
| Cc1ccc(Nc2nnc(SCc3ccccc3)s2)cc1 | 25.2% (inactive) | 73 | 98.2 |
| CC(=O)Nc1ccc(N2C(=O)CCC2=O)cc1C | -10.5% (inactive) | 86.7 | 76.2 |
| O=c1[nH]c2c(c(=O)n1Cc1ccccc1)CCC2 | 3.8% (inactive) | 94.9 | 98.7 |
| O=C(CN1CCSCC1)N/N=C/c1ccc(F)cc1 | 8.43% (inactive) | 90.1 | 98.5 |
| COc1ccc(CC(NC(C)=O)C(=O)N2CCN(C(=O)Nc3cccc(Cl)c3)CC2)cc1OC (stereo unspecified) | 6.8% (inactive) | 85 | 91.8 |
| CCn1nccc1C(=O)Nc1ccc(S(=O)(=O)NC23CC4CC(CC(C4)C2)C3)cc1 | -7.56% (inactive) | 84 | 76.5 |
| CS(=O)(=O)N(CC(=O)Nc1ccc(Cl)c(Cl)c1)C1CCCCC1 | -18.2% (inactive) | 34.8 | 16.6 |
| CCc1ccc2c(c1)C1(NN=C(c3ccccc3)S1)C(=O)N2 (stereo unspecified) | -18.7% (inactive) | 34 | 15.2 |
| Cc1nnc(NC(=O)CCCOc2ccccc2)s1 | 12.8% (inactive) | 80.9 | 93.7 |
| Cc1cccc2c(=O)n3c(nc12)CCCCC3 | 7.51% (inactive) | 83.8 | 91.3 |
| Cc1ccc(O)c(CNc2nc3ccccc3n2C)c1 | 3.81% (inactive) | 84.6 | 88.4 |
| CCN(CC(=O)Nc1ccccc1OC)C(=O)Cn1cnc2ccccc2c1=O | 8.46% (inactive) | 84.2 | 92.7 |
| CC(=O)c1cccc(NC(=O)N2CCCC2C(=O)NCCc2ccccc2)c1 (stereo unspecified) | 1.66% (inactive) | 89.9 | 91.5 |
| COC(=O)CSc1snnc1-c1ccc(Cl)c(Cl)c1 | 8.05% (inactive) | 89.3 | 97.3 |
| Nn1c(SCC(=O)NC2CCCC2)nnc1-c1ccccc1F | 13.3% (inactive) | 88.7 | 102 |
| CCn1c(SCC(=O)c2ccc3ccccc3c2)nnc1-c1cccs1 | 5.66% (inactive) | 98.1 | 104 |
| Cc1ccc(F)c(NC(=O)CCc2ccccc2)c1 | 2.31% (inactive) | 95.5 | 97.8 |
| COc1ccc(-c2cc(C(=O)NCc3ccco3)no2)cc1OC | 7.53% (inactive) | 92.6 | 100 |
| O=c1c2ccccc2nc2n1C1(CCCCC1)Cc1ccccc1-2 | -4.43% (inactive) | 88.2 | 83.7 |
